Compounds with a hit are over-represented: about 10% of the library has one in this group of screens.
L3MBTL1 block: qHTS Assay for the Inhibitors of L3MBTL1 | AlphaScreen L3MBTL1–H3K9me1 peptide binding | hit rate 0.66% among 230,000 | Potency, µM (doses to about 57.1 µM), actives largely listed as inhibitors; further: nearly all actives have a fitted effect of over 60% in size
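Displacement of a biotinylated histone H3(1-15) peptide monomethylated at Lys9 (75 nM) from L3MBTL1 (50 nM) was measured by AlphaScreen after a 30 min room-temperature compound incubation; cefsulodin titration served as intraplate control.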
BAZ2B block: qHTS Assay for Inhibitors of BAZ2B; Potency, µM (top dose mostly 114 µM), most hits filed as inhibitors; AlphaScreen BAZ2B-H3K14Ac peptide displacement; hit rate 4.4% among 360,000; Bromodomain adjacent to zinc finger domain protein 2B (Homo sapiens), Q9UIF8; further: nearly all actives have a fitted effect of over 60% in size
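Complex of BAZ2B and biotin-H3K14Ac (50 nM apiece) forms over 30 min at RT, then faces library compounds up to 110 uM for another 30 min; AlphaScreen beads added, 20 min dark incubation, luminescence read.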
JMJD2A Tudor: qHTS Assay for Inhibitors of JMJD2A-Tudor Domain | AlphaScreen JMJD2A-Tudor / H3K4me3 peptide binding | AID 504339, 2011 | Potency, µM (series often up to 114 µM), usual class: inhibitors | hit rate 4.4% among 390,000; further: nearly all actives have a fitted effect of over 50% in size
G9a inh: qHTS Assay for Inhibitors of Histone Lysine Methyltransferase G9a. Histone-lysine N-methyltransferase EHMT2 (Homo sapiens), Q96KQ7. hit rate 8.8% among 350,000. Potency, µM (series often up to 102 µM), hits mostly inhibitors. G9a H3K9 monomethylation, AlphaScreen, 2 h; further: nearly all actives have a fitted effect of over 75% in size
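Step 1: enzyme (final 20 nM) with compound, 15 min RT. Step 2: substrate peptide 500 nM and SAM 20 uM, 2 h RT. Step 3: anti-H3K9me1 antibody and AlphaScreen beads, 10 min, then plate read.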
HP1b chromo inh: HTS for Inhibitors of HP1-beta Chromodomain Interactions with Methylated Histone Tails; hit rate 0.56% among 390,000; Potency, µM (top dose mostly 114 µM), hits mostly inhibitors; AID 540317, 2011; AlphaScreen HP1-beta / biotin-H3K9me3 peptide binding; Chromobox protein homolog 1 (Homo sapiens), P83916; further: nearly all actives have a fitted effect of over 70% in size
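AlphaScreen: HP1-beta (50 nM) preformed 30 min with biotin-H3(1-18)K9me3 peptide (50 nM) in PBS pH 7.4, 0.01% Tween-20. Compound added for 30 min at RT, then streptavidin donor/nickel chelate acceptor beads (10 ug/mL) for 30 min.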
GLS inhibitor: qHTS for Inhibitors of Glutaminase (GLS); AID 624170, 2012; GLS enzymatic activity, qHTS titration; hit rate 0.21% among 410,000; Potency, µM (top dose mostly 45.5 µM), actives largely listed as inhibitors
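hKGA; 45 mM KH2PO4 pH 8.2 + 0.02% Tween-20; cpd via pin tool; 1 mM Gln soln; GluOx/HRP/Amplex Red; RT 30 min; fluor. t0 & final.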
Large screens that a line does not name were inactive. The call rests on the fitted dose curve; in most records, active means well fitted curve in the direction sought with a large enough effect; inconclusive means small, poorly fitted or top-dose-only effect, or another doubt; inactive means no such curve, though single readings can be large; an effect the other way counts as inactive or inconclusive.

CCOC(=O)CCCn1nc(C)n2c(cc3sccc32)c1=O	none
CC(=Nc1ccccc1)C1=C(O)COC1=O	BAZ2B block inconclusive (no result: L3MBTL1 block)
COc1ccc(OCCn2c(CCNC(=O)C3CCCCC3)nc3ccccc32)cc1	none (no result: L3MBTL1 block, BAZ2B block, G9a inh, GLS inhibitor)
O=C(Nc1ccc(N=Nc2ccccc2)c(NC(=O)C2CCCO2)c1)C1CCCO1 (stereo unspecified)	L3MBTL1 block inconclusive, BAZ2B block 28µM, JMJD2A Tudor 35µM, G9a inh inconclusive, HP1b chromo inh inconclusive
Clc1ccc(-c2nnc(SCc3nc4ccccc4[nH]3)o2)c(Cl)c1	G9a inh 8.9µM
Cc1ccc(S(=O)(=O)N2CN(Cc3ccco3)c3nc4ccccc4nc32)cc1C	G9a inh 32µM
CCCCCC1Nc2cc(C(F)(F)F)c(S(N)(=O)=O)cc2S(=O)(=O)N1 (stereo unspecified)	none (no result: L3MBTL1 block, BAZ2B block, JMJD2A Tudor, G9a inh, HP1b chromo inh)
CCN(CC)CCNCC(O)(c1ccc(Cl)cc1)c1ccc(Cl)cc1	none
CCC[C@H]1C[C@H](C(=O)N[C@@H]([C@H]2O[C@@H](SC)[C@@H](O)[C@@H](O)[C@@H]2O)[C@H](C)Cl)N(C)C1	none (no result: L3MBTL1 block, BAZ2B block, JMJD2A Tudor, HP1b chromo inh)
COc1ccc(N2CCN(CC(=O)c3ccc(O)cc3O)CC2)cc1	BAZ2B block inconclusive, JMJD2A Tudor inconclusive, G9a inh 71µM (no result: L3MBTL1 block)
CCOc1ccc(/C=C/c2nc(C#N)c(NC3CCCCC3)o2)cc1	none (no result: L3MBTL1 block)
O=C(/C=C/Nc1ccc(Nc2ccccc2)cc1)c1cccs1	L3MBTL1 block inconclusive, BAZ2B block 13µM, JMJD2A Tudor inconclusive, G9a inh 4µM, HP1b chromo inh inconclusive
Cc1c(C(=O)Nc2cccc(C(F)(F)F)c2)oc2ccc3c(c12)C(=O)CC(C)(C)O3	none (no result: L3MBTL1 block)
S=c1[nH]nc(-c2cc(-c3ccccc3)n[nH]2)n1/N=C/C(Br)=C/c1ccccc1	L3MBTL1 block inconclusive, BAZ2B block 10µM, JMJD2A Tudor 56µM, G9a inh 22µM
COc1cc(NC(=S)NCCc2c[nH]c3ccccc23)c(OC)cc1Cl	BAZ2B block inconclusive, JMJD2A Tudor inconclusive, G9a inh 44.7µM, HP1b chromo inh inconclusive
CC(=C/c1ccccc1)/C=N/n1c(C)n[nH]c1=S	JMJD2A Tudor 31.6µM (no result: G9a inh)
CC1Cc2ccccc2N1Cc1ccc([N+](=O)[O-])cc1 (stereo unspecified)	BAZ2B block 35µM, JMJD2A Tudor 45µM, G9a inh 40µM, HP1b chromo inh 32µM (no result: L3MBTL1 block)
CC(=O)OCC1=C(C(=O)O)N2C(=O)C(NC(=O)c3ccc(COc4cccc(Cl)c4Cl)o3)C2SC1 (stereo unspecified)	L3MBTL1 block inconclusive, BAZ2B block 50µM, JMJD2A Tudor inconclusive, G9a inh 32µM
O=C(/C=C/Nc1cccc([N+](=O)[O-])c1)c1cccs1	G9a inh 40µM (no result: L3MBTL1 block, GLS inhibitor)
O=C(COc1ccc(S(=O)(=O)NC2CCCCC2)cc1)Nc1ccc(C(F)(F)F)cc1	none (no result: L3MBTL1 block)
CCC12CC3CC(C1)CC(C(=O)Nc1nn[nH]n1)(C3)C2	BAZ2B block inconclusive, JMJD2A Tudor 25µM, G9a inh 20µM
CCS(=O)(=O)N1CCc2cc(C(=O)N3CCN(c4ccc(OC)cc4)CC3)ccc21	BAZ2B block inconclusive, JMJD2A Tudor inconclusive, G9a inh inconclusive (no result: L3MBTL1 block)
CCOCCCn1c(=S)[nH]c2cc(C(=O)N3CCC(C(N)=O)CC3)ccc2c1=O	BAZ2B block inconclusive, JMJD2A Tudor 8.9µM, G9a inh 35µM
CCOC(=O)C1(CCOc2ccccc2)CCN(Cc2cc(OC)c(O)c(OC)c2)CC1	JMJD2A Tudor inconclusive, G9a inh 79.4µM
Cc1ccc(Cn2c(C)c3cnn(CC(=O)NCCc4ccc(Cl)cc4)c(=O)c3c2C)cc1	none (no result: L3MBTL1 block)
O=c1c2sc3ccccc3c2n(Cc2cccc(Cl)c2)c(=O)n1Cc1ccccc1	none (no result: L3MBTL1 block)
Cc1ccccc1C(=O)Nc1cc2c(cc1N1CCOCC1)n(C)c(=O)n2C	BAZ2B block 50µM (no result: L3MBTL1 block)
CN=c1scc(-c2ccc([N+](=O)[O-])cc2)n1/N=C/c1ccco1	BAZ2B block inconclusive, G9a inh 50µM (no result: L3MBTL1 block)
